According to PubChem BioAssay (NCATS):
A number with no mark means an inactive call. Results filed as inconclusive are left out. The source made the active and inactive calls. Unless noted, calls come from the whole dose curve; as a rule, active = well fitted curve in the direction sought with a large enough effect; inconclusive = small, poorly fitted or top-dose-only effect, or another doubt; inactive = no such curve, though single readings can be large; an effect the other way counts as inactive or inconclusive.

Columns and labels:
[1] = target: Lysosomal acid glucosylceramidase (Homo sapiens) (UniProt P04062); experiment: Glucocerebrosidase-p2 (AID 348; in the data active = potency below about 10 µM; note: potency is the fitted concentration of half-maximal effect); conditions: purified GBA, blue fluorogenic substrate, 40 min
Summary of the method: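 Normal human glucocerebrosidase (0.2 nM) with blue fluorogenic substrate (80 uM final) in citrate/phosphate pH 5.9 with 10mM sodium taurocholate, 0.01% tween-20; 40 min RT, NaOH/glycine stop; fluorescence Ex 365/Em 440; AC50 from a titration from 0.6 nM upwards.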

[2] = AP1 Signaling Pathway (AID 357; active = well fitted curve in either direction with a large enough effect, not every such curve was filed as active;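 note: ME-180 reporter cells stimulated with EGF at its EC50 level; % is set by controls: 0 for no effect and ±100 for the full control effect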); conditions: ME-180 AP-1-bla reporter, EGF-induced, beta-lactamase ratio, 5 h; at 7.69 µM (top of the series) unless noted
Summary of the method: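 Beta-lactamase reporter under AP-1 response element, ME-180 background. Stimulus: EC50 EGF. Compound exposure 5 h, 37 °C. Detection: CCF4, 2.5 h RT, 460/530 nm. Values: AC50 from titration.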

[3] = target: Cytochrome P450 1A2 (Homo sapiens) (UniProt P05177); experiment: p450-cyp1a2 (AID 410; calls by dose curve; note: potency is the fitted concentration of half-maximal effect)
Summary of the method: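 Read-out is luminescence from luciferin produced by CYP1A2 demethylation of Luciferin-ME (100uM, at Km). Detection reagent stopped the 60 min NADPH-dependent reaction; signals were normalized to 57 uM furafylline.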

[4] = NFAT Signaling Pathway (AID 444; active = well fitted curve in either direction with a large enough effect, not every such curve was filed as active;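 note: carbachol stimulus at about its EC50 of 1 µM final; % is set by controls: 0 for no effect and ±100 for the full control effect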); conditions: Jurkat NFAT-bla M1, carbachol, beta-lactamase ratio, 5 h; at 7.69 µM (top of the series) unless noted
Summary of the method: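 Jurkat cells with NFAT-driven β-lactamase reporter and co-expressed M1 receptor, stimulated with carbachol (final 1 uM, ~EC50), compound titration, 5 h at 37 °C. CCF4 loaded 1 h at RT; 460/530 nm ratio gave %activity and AC50.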

[5] = Stat Signaling Pathway (AID 446; active = well fitted curve in either direction with a large enough effect, not every such curve was filed as active;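 note: ME-180 cervical cancer cells given 40 pM IL-6 alongside compound; SIE-controlled beta-lactamase reporter measured as 460/530 nm FRET emission ratio; % is set by controls: 0 for no effect and ±100 for the full control effect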); conditions: ME-180 (cervical carcinoma) SIE beta-lactamase reporter, IL-6 stimulated, 5 h; at 7.69 µM (top of the series) unless noted
Summary of the method: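 Emission at 460 and 530 nm (excitation 405 nm) reports SIE-controlled beta-lactamase in ME-180 cells. Cells received compound with 40 pM IL-6 for 5 hrs at 37 C; data scaled between 300 pM IL-6 and 125 nM JAK-inhibitor controls.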

[6] = target: Glucocorticoid receptor (Homo sapiens) (UniProt P04150); experiment: GR-GFP Redistribution (AID 450;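 active = compounds whose dose series gives a full or clear partial fitted curve of increased nuclear translocation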; note: potency is the fitted concentration of half-maximal effect); conditions: U2OS GR-GFP nuclear translocation, laser cytometry, 2 h
[7] = target: Glucocorticoid receptor (Homo sapiens) (UniProt P04150); experiment: GR-EFC Redistribution (AID 451; calls by dose curve; note: potency is the fitted concentration of half-maximal effect); conditions: CHO-K1 GR-EFC translocation, beta-gal luminescence, 2 h
Summary of the method: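 CHO-K1 cells expressing nuclear EA and GR-ED fragments of b-gal; compounds titrated up to 46 uM final, 2 h at 37 C. GR nuclear translocation read as complemented b-gal luminescence after 1 h RT detection.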

[8] = target: Mitogen-activated protein kinase 10 (Mus musculus) (UniProt Q61831); experiment: JNK3 AlphaScreen Assay (AID 530; active = well fitted curve in either direction with a large enough effect, not every such curve was filed as active;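 note: kinase came from lysate of stimulated human HepG2 cells; signal reports phosphorylation of biotinylated GST-cJun 1-79 at Ser73 with 10 µM ATP; % is set by controls: 0 for no effect and ±100 for the full control effect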)
Summary of the method: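 HepG2 lysate (IL-1b/TNFa pre-activated) + biotin-GST-cJun 1-79 + anti-pSer73 cJun; cpd titration, 15 min RT; ATP 10 uM start; Tris pH 7.6, MgCl2, DTT, vanadate; beads in EDTA buffer; AlphaScreen.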

[9] = target: 3',5'-cyclic-AMP phosphodiesterase 4B (Homo sapiens) (UniProt Q07343); experiment: qHTS Assay for Inhibitors of PDE-IV (AID 607; active = well fitted activation curve with a large enough effect in the main read-out, with a control signal flat, not every such curve was filed as active; note: % of control where 0% means no effect)
Summary of the method: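 The readout is membrane depolarisation from a cAMP-sensing CNG channel, detected with a potential dye at ex 535/em 590. Cells were HEK293-derived (endogenous PDE-IV) at 1000 cells/well, titrated up to 22.9 uM final.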

[10] = target: Cytochrome P450 3A4 (Homo sapiens) (UniProt P08684); experiment: qHTS Assay for Inhibitors and Substrates of Cytochrome P450 3A4 (AID 884); note: potency is the fitted concentration of half-maximal effect; nearly all actives have a fitted effect of over 50% in size
Summary of the method: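 Luminescent readout of luciferin produced by CYP3A4 (20 nM) dealkylation of Luciferin-PPXE, 25 uM (its KM). NADPH-driven reaction ran 60 min at RT after 10 min compound preincubation; data scaled to 57 uM ketoconazole as 100% inhibition.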

[11] = target: Cytochrome P450 3A4 (Homo sapiens) (UniProt P08684); experiment: qHTS Assay for Activators of Cytochrome P450 3A4 (AID 885); note: nearly all actives have a fitted effect of over 65% in size
Summary of the method: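 Activators are scored by enhanced luminescence from CYP3A4 conversion of luciferin-PPXE (25uM, equal to KM) to luciferin, after 60 min at RT with an NADPH-regenerating system.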

[12] = target: Dual specificity protein kinase CLK4 (Homo sapiens) (UniProt Q9HAZ1); experiment: qHTS Assay for Inhibitors of CDC-like Kinase 4 (Kinase-Glo Assay) (AID 1770); note: potency is the fitted concentration of half-maximal effect; nearly all actives have a fitted effect of over 65% in size
Summary of the method: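 25 nM Clk4 with 100 uM RS repeat peptide and 1 uM ATP (final) in Tris pH7.5, 10 mM MgCl2, 4.5 h at room temperature. Remaining ATP measured by Kinase-Glo luciferase luminescence.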

[13] = target: Dual specificity protein kinase CLK4 (Homo sapiens) (UniProt Q9HAZ1); experiment: qHTS Assay for Inhibitors of CDC-like Kinase 4 (ADP-Glo Assay) (AID 1771); note: potency is the fitted concentration of half-maximal effect; nearly all actives have a fitted effect of over 70% in size
Summary of the method: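 In this ADP-Glo format, 1 uM ATP and 100 uM RS peptide served as substrates for 25 nM Clk4 in Mg2+/EGTA/DTT/Triton buffer; reactions ran 1 hr at room temperature before luminescent ADP quantification.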

[14] = target: Ubiquitin carboxyl-terminal hydrolase 1 (Homo sapiens) (UniProt O94782); experiment: Inhibitors of USP1/UAF1: Pilot qHTS (AID 504865);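 note: rhodamine fluorescence freed from ubiquitin-rhodamine substrate followed over time; top concentration of the series differs between compounds; % is set by controls: 0 for no effect and ±100 for the full control effect; nearly all actives have a fitted effect of over 35% in size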
Summary of the method: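 USP1/UAF1 complex at 1 nM preincubated 15 min at room temperature with compound, then Ub-Rho substrate added at 150 nM final. Fluorescence (480/540 nm) read kinetically in 50 mM HEPES pH 7.8, 0.5 mM EDTA, 1 mM TCEP, 0.1 mg/ml BSA, 0.01% Tween-20.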

[15] = Primary qHTS for small molecule stabilizers of the endoplasmic reticulum resident proteome: Secreted ER Calcium Modulated Protein (SERCaMP) assay (AID 1508630); note: % is set by controls: 0 for no effect and ±100 for the full control effect
Summary of the method: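 The SH-SY5Y reporter protocol was run at 3 concentrations up to 38.3 uM (primary) or 11 concentrations (follow-up): 16 h compound, 100 nM thapsigargin for 4 h, then extracellular luciferase luminescence.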

[16] = target: Cytochrome P450 2C9 (Homo sapiens) (UniProt P11712); experiment: qHTS Assay for Inhibitors and Substrates of Cytochrome P450 2C9 (AID 883); note: nearly all actives have a fitted effect of over 60% in size; note: potency is the fitted concentration of half-maximal effect
Summary of the method: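 Signal: luciferase luminescence reporting luciferin produced by CYP2C9. Conditions: 10nM enzyme, Luciferin-H 100uM at KM, 25mM KPO4, 37C, 60 min NADPH-driven reaction. Reference: 57uM sulphaphenazole as 100% inhibition.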

[17] = target: Cytochrome P450 2D6 (Homo sapiens) (UniProt P10635); experiment: qHTS Assay for Inhibitors and Substrates of Cytochrome P450 2D6 (AID 891); note: potency is the fitted concentration of half-maximal effect; nearly all actives have a fitted effect of over 60% in size
Summary of the method: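 Luminescent read-out of luciferin formed by 5 nM human CYP2D6 demethylating 30 uM Luciferin-ME EGE (Km level) over 60 min at room temperature after NADPH regeneration addition. Data normalized to full inhibition by 1.43 uM quinidine.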

[18] = target: Cytochrome P450 2C19 (Homo sapiens) (UniProt P33261); experiment: qHTS Assay for Inhibitors and Substrates of Cytochrome P450 2C19 (AID 899); note: potency is the fitted concentration of half-maximal effect; nearly all actives have a fitted effect of over 60% in size
Summary of the method: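 Signal comes from luciferase acting on luciferin released by CYP2C19-mediated hydroxylation of Luciferin-H EGE, 10uM (KM). Assay mix: 5nM enzyme, 50mM KPO4; 60 min at 37C with NADPH regeneration. Data normalized against 57uM ketoconazole.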

Chain of Glucocorticoid receptor (Homo sapiens) (P04150 whole entry, looked up, the tested form may be a part): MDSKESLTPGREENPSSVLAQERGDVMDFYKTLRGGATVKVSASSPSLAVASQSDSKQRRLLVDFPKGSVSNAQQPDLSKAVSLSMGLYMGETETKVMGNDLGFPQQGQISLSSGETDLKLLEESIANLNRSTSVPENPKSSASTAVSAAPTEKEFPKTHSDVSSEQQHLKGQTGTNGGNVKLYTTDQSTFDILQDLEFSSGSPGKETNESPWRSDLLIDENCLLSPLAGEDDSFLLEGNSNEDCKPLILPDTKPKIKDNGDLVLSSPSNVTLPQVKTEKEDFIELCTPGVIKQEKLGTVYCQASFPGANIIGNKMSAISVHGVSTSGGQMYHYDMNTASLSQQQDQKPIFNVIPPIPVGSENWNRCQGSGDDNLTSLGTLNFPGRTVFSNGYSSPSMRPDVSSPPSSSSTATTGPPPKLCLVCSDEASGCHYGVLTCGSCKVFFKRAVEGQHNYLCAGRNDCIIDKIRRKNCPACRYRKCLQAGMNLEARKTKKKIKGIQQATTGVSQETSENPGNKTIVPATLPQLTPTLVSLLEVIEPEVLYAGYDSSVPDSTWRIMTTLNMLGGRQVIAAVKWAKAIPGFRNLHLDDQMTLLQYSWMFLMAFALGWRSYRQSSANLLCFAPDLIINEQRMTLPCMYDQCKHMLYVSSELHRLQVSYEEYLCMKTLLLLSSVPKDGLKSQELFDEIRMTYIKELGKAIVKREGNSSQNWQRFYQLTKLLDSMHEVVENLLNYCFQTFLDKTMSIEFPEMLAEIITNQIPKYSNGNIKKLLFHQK
Chain of 3',5'-cyclic-AMP phosphodiesterase 4B (Homo sapiens) (Q07343 whole entry, looked up): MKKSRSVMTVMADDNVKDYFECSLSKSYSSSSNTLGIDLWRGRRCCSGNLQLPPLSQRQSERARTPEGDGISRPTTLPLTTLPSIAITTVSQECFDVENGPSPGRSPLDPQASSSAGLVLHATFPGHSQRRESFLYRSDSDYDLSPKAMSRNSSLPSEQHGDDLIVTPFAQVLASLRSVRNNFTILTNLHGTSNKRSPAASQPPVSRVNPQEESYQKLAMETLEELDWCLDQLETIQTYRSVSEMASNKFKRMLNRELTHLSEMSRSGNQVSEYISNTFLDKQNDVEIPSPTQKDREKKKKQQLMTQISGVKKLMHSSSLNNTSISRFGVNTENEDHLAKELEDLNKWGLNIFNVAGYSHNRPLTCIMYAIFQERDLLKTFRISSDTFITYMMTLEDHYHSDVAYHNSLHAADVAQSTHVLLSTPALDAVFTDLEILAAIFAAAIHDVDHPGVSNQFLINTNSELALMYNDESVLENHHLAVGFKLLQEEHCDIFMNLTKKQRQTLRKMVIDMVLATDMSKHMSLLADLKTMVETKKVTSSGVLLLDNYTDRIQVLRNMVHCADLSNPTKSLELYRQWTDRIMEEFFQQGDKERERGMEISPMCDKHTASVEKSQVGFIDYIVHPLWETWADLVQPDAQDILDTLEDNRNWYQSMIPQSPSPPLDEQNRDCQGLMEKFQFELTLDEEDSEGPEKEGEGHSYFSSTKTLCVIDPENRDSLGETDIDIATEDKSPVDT
Chain of Cytochrome P450 3A4 (Homo sapiens) (P08684 whole entry, looked up): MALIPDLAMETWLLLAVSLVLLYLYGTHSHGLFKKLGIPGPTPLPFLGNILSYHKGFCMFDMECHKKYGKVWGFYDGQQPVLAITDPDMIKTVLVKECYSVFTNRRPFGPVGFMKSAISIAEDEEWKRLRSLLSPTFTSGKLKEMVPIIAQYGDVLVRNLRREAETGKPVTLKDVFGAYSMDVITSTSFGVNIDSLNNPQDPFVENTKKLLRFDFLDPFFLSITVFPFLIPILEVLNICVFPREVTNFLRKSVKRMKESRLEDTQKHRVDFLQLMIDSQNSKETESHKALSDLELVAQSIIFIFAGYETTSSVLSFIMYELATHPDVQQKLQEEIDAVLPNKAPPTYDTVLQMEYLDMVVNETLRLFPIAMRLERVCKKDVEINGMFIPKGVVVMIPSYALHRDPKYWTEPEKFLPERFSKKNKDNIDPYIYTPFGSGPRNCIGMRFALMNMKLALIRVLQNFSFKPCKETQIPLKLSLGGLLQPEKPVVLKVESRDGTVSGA
Chain of Ubiquitin carboxyl-terminal hydrolase 1 (Homo sapiens) (O94782 whole entry, looked up): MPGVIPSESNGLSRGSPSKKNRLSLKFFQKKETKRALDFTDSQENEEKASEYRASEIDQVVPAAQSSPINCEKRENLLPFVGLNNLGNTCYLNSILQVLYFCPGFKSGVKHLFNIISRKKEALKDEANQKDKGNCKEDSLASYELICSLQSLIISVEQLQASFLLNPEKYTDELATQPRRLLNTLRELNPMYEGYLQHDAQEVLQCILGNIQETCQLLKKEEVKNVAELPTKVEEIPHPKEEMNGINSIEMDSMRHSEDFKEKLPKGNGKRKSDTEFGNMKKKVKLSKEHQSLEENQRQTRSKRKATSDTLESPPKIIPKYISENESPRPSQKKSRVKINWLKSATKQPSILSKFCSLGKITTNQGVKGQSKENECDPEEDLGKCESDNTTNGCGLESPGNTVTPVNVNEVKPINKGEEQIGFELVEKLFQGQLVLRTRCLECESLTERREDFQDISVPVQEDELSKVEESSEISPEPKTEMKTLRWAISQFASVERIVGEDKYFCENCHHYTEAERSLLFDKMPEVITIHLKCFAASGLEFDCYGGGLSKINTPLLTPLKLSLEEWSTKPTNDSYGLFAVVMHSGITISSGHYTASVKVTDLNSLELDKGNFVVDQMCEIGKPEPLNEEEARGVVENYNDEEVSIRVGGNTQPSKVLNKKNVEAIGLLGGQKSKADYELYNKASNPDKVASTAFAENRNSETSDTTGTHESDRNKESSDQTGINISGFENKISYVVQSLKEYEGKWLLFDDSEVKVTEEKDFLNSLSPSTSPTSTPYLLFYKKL
Chain of Dual specificity protein kinase CLK4 (Homo sapiens) (Q9HAZ1 whole entry, looked up): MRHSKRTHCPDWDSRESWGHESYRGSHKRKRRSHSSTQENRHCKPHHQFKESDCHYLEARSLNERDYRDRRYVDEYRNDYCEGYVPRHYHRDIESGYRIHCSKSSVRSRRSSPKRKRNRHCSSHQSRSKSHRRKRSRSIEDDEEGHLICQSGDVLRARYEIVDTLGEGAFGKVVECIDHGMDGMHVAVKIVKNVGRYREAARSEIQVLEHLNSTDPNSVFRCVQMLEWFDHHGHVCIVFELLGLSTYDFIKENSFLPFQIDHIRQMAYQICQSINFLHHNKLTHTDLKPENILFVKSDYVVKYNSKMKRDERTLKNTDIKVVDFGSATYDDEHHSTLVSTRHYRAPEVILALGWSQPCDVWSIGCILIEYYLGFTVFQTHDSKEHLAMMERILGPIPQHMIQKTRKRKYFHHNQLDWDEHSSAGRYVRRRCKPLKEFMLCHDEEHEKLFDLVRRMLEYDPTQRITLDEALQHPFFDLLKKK
Chain of Cytochrome P450 1A2 (Homo sapiens) (P05177 whole entry, looked up): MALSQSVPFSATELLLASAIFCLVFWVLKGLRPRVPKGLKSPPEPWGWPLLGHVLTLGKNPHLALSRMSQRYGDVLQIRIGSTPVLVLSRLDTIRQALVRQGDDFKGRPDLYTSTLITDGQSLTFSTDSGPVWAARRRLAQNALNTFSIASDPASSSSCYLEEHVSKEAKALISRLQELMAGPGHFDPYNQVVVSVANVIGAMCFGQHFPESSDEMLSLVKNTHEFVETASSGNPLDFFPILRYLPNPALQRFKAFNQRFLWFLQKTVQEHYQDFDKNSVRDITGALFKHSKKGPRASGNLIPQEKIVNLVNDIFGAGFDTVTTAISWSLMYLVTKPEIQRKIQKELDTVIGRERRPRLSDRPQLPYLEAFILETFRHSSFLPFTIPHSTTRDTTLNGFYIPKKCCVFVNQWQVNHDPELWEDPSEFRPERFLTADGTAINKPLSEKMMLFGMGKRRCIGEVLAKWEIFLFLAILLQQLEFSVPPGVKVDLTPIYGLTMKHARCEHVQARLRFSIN
Chain of Lysosomal acid glucosylceramidase (Homo sapiens) (P04062 whole entry, looked up): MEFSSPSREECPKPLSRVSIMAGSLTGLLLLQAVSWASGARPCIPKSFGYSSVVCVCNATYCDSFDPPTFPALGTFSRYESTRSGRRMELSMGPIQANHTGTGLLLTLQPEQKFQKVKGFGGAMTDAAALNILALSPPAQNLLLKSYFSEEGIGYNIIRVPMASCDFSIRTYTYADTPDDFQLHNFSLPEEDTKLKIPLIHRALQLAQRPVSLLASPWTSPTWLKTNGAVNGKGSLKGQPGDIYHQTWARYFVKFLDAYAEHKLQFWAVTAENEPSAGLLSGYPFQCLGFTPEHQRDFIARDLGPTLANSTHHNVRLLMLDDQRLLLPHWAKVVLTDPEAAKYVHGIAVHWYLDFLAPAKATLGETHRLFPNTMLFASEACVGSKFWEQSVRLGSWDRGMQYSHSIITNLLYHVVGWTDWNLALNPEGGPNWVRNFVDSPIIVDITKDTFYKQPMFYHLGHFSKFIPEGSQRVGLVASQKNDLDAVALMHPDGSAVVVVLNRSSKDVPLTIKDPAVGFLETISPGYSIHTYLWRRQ
Chain of Cytochrome P450 2C9 (Homo sapiens) (P11712 whole entry, looked up): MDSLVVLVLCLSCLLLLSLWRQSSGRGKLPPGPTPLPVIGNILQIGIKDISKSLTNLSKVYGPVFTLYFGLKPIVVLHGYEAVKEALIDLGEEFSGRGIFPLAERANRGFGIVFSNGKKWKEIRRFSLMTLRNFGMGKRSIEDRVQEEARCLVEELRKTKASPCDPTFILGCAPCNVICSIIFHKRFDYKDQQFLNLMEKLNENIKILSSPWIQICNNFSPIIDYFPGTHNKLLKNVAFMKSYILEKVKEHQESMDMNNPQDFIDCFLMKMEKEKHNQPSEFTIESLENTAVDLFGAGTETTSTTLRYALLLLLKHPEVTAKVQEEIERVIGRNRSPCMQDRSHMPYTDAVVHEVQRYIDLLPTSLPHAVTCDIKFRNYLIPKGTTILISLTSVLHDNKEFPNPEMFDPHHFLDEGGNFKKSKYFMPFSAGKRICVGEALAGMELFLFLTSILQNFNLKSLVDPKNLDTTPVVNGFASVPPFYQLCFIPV

For Cc1cnc(CNc2ncncc2-c2ccc3c(c2)OCO3)cn1, the Potency [1] was > 11.4 µM, the activity change, negative = inhibition [2] was -10.4% and the Potency [3] was 2 µM (active). For the same molecule, the activity change, negative = inhibition [4] was -2.24%, the activity, negative = inhibition [5] was 4.5% and the Potency [6] was > 46 µM. For the same molecule, the Potency [7] was > 46 µM, the Potency [8] was “inactive” and the Potency [9] was “inactive”. For the same molecule, the Potency [10] was 1.58 µM (active), the Potency [11] was “inactive” and the Potency [12] was 14.1 µM (active). The Potency [13] was 15.8 µM (active), the Potency [14] was “inactive” and the outcome [15] was “inactive”.
With Cc1noc(C)c1-c1ccc2ncnc(N3CCC(C(=O)O)CC3)c2c1 the Potency [1] was > 11.4 µM, the activity change, negative = inhibition [2] was 8.06% and the Potency [3] was 25.1 µM (active). For the same molecule, the activity change, negative = inhibition [4] was -4.03%, the activity, negative = inhibition [5] was 10.8% and the Potency [6] was > 46 µM. For the same molecule, the Potency [7] was > 46 µM, the Potency [8] was “inactive” and the Potency [9] was “inactive”. For the same molecule, the Potency [12] was 25.1 µM (active), the Potency [13] was 25.1 µM (active) and the Potency [14] was “inactive”. For the same molecule, the outcome [15] was “inactive”.
In the case of c1cncc(-c2nccc(NCc3cccs3)n2)c1, the Potency [1] is reported as > 11.4 µM, the activity change, negative = inhibition [2] is reported as 4.03% and the Potency [3] is reported as 0.2 µM (active). The activity change, negative = inhibition [4] was 13.5%, the activity, negative = inhibition [5] was -3.1% and the Potency [6] was > 46 µM. For the same molecule, the Potency [7] was > 46 µM, the Potency [8] was “inactive” and the Potency [16] was 0.398 µM (active). The Potency [11] was “inactive”, the Potency [17] was 0.631 µM (active) and the Potency [18] was 7.94 µM (active). For the same molecule, the Potency [12] was 14.1 µM (active), the Potency [13] was 10 µM (active) and the Potency [14] was “inactive”. For the same molecule, the outcome [15] was “inactive”.
For COc1ccc2[nH]cc(CCNc3cc(-c4cccnc4)ncn3)c2c1, the Potency [1] was > 11.4 µM, the activity change, negative = inhibition [2] was -10.1% and the Potency [3] was 3.16 µM (active). For the same molecule, the activity change, negative = inhibition [4] was 15.6%, the activity, negative = inhibition [5] was -2.74% and the Potency [6] was > 46 µM. For the same molecule, the Potency [7] was > 46 µM, the Potency [9] was “inactive” and the Potency [10] was 3.98 µM (active). The Potency [11] was “inactive”, the Potency [12] was 14.1 µM (active) and the Potency [13] was 15.8 µM (active). For the same molecule, the Potency [14] was “inactive” and the outcome [15] was “inactive”.
With COc1cccc(-c2cc(NCc3ccccc3OC)ncn2)c1 the Potency [1] was > 11.4 µM, the activity change, negative = inhibition [2] was -14.5% and the Potency [3] was 1.26 µM (active). For the same molecule, the activity change, negative = inhibition [4] was 6.41%, the activity, negative = inhibition [5] was -1.37% and the Potency [6] was > 46 µM. For the same molecule, the Potency [7] was > 46 µM, the Potency [8] was “inactive” and the Potency [9] was “inactive”. For the same molecule, the Potency [11] was “inactive”, the Potency [18] was 7.94 µM (active) and the Potency [12] was 15.8 µM (active). The Potency [13] was 28.2 µM (active), the Potency [14] was “inactive” and the outcome [15] was “inactive”.
With CC(=O)NCCNc1nc(-c2ccccc2C)nc2ccccc12 the Potency [1] was > 11.4 µM, the activity change, negative = inhibition [2] was 7.34% and the Potency [3] was 6.31 µM (active). For the same molecule, the activity change, negative = inhibition [4] was -9.21%, the activity, negative = inhibition [5] was 7.37% and the Potency [6] was > 46 µM. The Potency [7] was > 46 µM, the Potency [8] was “inactive” and the activity change, negative = inhibition [16] was 46.4% [at 2.29 µM]. For the same molecule, the Potency [11] was “inactive”, the Potency [17] was 5.01 µM (active) and the Potency [12] was 22.4 µM (active). For the same molecule, the Potency [13] was 15.8 µM (active), the Potency [14] was “inactive” and the outcome [15] was “inactive”.
